Measured values as given in the supplement of paper PMC10849652.
The full data set covers some 8,800 targets. This sample favours those with a hit. About 0.5% of all pairs of compound and target were hits. Unmarked numbers belong to inactive results.

Tests used:
Assay in all cases: log2 fold change, soluble protein after heating vs DMSO (PISA); higher = thermal stabilisation; K562 lysate, 10 uM; active = over 0.2 and 3.5 SD of the protein, either way, in both replicates (recomputed)
alvocidib = compound: CN1CC[C@H](c2c(O)cc(O)c3c(=O)cc(-c4ccccc4Cl)oc23)[C@H](O)C1 [alvocidib]
Summary of the method: (§1)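 A 30 min treatment with 10 μM compound was applied to crude K562 extract at 1 mg/mL protein in PBS pH 7.4 with 1 mM MgCl2. Heating for 3 min spanned 48°C-58°C, after which aliquots were pooled, adjusted to 0.5% NP-40 at 4°C and spun at 21,000xg for 90 min. TMTpro 16plex LC-MS/MS of the supernatant, with channel sums equalised, gave values recorded as log-two fold change in thermal stability against solvent controls, from duplicates.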

Tubastatin A = compound: CN1CCc2c(c3ccccc3n2Cc2ccc(C(=O)NO)cc2)C1 [Tubastatin A]
Summary of the method: as §1

[1] = compound: CNC(=O)C1=CC=CC=C1NC2=NC(=NC=C2Cl)NC3=C(C=C(C=C3)N4CCOCC4)OC
Summary of the method: as §1

defactinib = compound: CNC(=O)c1ccc(Nc2ncc(C(F)(F)F)c(NCc3nccnc3N(C)S(C)(=O)=O)n2)cc1 [defactinib]
Summary of the method: as §1

[2] = compound: CNc1nc(-c2ccc3c(N)n[nH]c3c2)cc(N2C[C@@H](C(=O)NC3CCCCC3)CC[C@H]2C)n1
Summary of the method: as §1

encorafenib = compound: COC(=O)N[C@@H](C)CNc1nccc(-c2cn(C(C)C)nc2-c2cc(Cl)cc(NS(C)(=O)=O)c2F)n1 [encorafenib]
Summary of the method: as §1

[3] = compound: COC(=O)[C@H](CCSC)NC(=O)C1=C(C=C(C=C1)NC[C@H](CS)N)C2=CC=CC=C2
Summary of the method: as §1

alisertib = compound: COc1cc(Nc2ncc3c(n2)-c2ccc(Cl)cc2C(c2c(F)cccc2OC)=NC3)ccc1C(=O)O [alisertib]
Summary of the method: as §1

[4] = compound: COc1cc2nc(-c3cc(F)ccc3O)nc(N[C@@H]3CNC[C@H]3C(C)(C)O)c2cc1OC
Summary of the method: as §1

gefitinib = compound: COc1cc2ncnc(Nc3ccc(F)c(Cl)c3)c2cc1OCCCN1CCOCC1 [gefitinib]
Summary of the method: as §1

lapatinib = compound: CS(=O)(=O)CCNCc1ccc(-c2ccc3ncnc(Nc4ccc(OCc5cccc(F)c5)c(Cl)c4)c3c2)o1 [lapatinib]
Summary of the method: as §1

pictilisib = compound: CS(=O)(=O)N1CCN(Cc2cc3nc(-c4cccc5[nH]ncc45)nc(N4CCOCC4)c3s2)CC1 [pictilisib]
Summary of the method: as §1

crizotinib = compound: C[C@@H](Oc1cc(-c2cnn(C3CCNCC3)c2)cnc1N)c1c(Cl)ccc(F)c1Cl [crizotinib]
Summary of the method: as §1

[5] = compound: C[C@H](C1=CC=C(C=C1)C(=O)NC2=C3C=CNC3=NC=C2)N
Summary of the method: as §1

duvelisib = compound: C[C@H](Nc1ncnc2nc[nH]c12)c1cc2cccc(Cl)c2c(=O)n1-c1ccccc1 [duvelisib]
Summary of the method: as §1

gandotinib = compound: Cc1cc(Nc2cc(CN3CCOCC3)c3nc(C)c(Cc4ccc(Cl)cc4F)n3n2)n[nH]1 [gandotinib]
Summary of the method: as §1

tozasertib = compound: Cc1cc(Nc2cc(N3CCN(C)CC3)nc(Sc3ccc(NC(=O)C4CC4)cc3)n2)n[nH]1 [tozasertib]
Summary of the method: as §1

doramapimod = compound: Cc1ccc(-n2nc(C(C)(C)C)cc2NC(=O)Nc2ccc(OCCN3CCOCC3)c3ccccc23)cc1 [doramapimod]
Summary of the method: as §1

bafetinib = compound: Cc1ccc(NC(=O)c2ccc(CN3CC[C@H](N(C)C)C3)c(C(F)(F)F)c2)cc1Nc1nccc(-c2cncnc2)n1 [bafetinib]
Summary of the method: as §1

[6] = compound: Cc1cccc(CC(=O)N2CCc3c2ccc(-c2cn(C)c4ncnc(N)c24)c3F)n1
Summary of the method: as §1

UniProt Q16659, sequence (Q16659 whole entry, looked up): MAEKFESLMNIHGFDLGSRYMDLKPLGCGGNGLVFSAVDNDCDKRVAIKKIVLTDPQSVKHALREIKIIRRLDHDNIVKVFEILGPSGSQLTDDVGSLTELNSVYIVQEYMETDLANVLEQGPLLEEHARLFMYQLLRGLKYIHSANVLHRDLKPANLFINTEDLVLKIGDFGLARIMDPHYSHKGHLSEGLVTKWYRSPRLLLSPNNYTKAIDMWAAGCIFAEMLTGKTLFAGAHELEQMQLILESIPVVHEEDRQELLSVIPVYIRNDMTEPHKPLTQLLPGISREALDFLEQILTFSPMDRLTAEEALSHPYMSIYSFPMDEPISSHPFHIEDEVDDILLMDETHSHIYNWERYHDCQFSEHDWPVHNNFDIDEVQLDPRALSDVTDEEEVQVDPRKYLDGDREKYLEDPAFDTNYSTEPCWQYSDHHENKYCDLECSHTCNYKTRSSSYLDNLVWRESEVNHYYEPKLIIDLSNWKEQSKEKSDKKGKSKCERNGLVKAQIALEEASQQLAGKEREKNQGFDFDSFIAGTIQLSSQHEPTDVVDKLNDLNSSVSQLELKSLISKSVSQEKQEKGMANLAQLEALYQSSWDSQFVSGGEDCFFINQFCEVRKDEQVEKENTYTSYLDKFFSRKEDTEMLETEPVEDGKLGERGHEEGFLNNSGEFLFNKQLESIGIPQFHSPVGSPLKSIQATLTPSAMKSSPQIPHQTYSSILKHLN
UniProt Q9BVC4, sequence (Q9BVC4 whole entry, looked up): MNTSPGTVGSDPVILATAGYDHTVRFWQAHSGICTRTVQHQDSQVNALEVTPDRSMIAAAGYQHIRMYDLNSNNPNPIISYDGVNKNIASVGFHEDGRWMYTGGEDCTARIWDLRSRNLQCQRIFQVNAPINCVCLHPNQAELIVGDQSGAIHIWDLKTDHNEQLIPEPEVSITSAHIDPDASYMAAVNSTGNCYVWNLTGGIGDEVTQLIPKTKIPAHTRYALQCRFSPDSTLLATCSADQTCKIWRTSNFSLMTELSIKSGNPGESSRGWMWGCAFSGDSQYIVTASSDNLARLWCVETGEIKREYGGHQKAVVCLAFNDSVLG
UniProt Q8NE86, sequence (Q8NE86 whole entry, looked up): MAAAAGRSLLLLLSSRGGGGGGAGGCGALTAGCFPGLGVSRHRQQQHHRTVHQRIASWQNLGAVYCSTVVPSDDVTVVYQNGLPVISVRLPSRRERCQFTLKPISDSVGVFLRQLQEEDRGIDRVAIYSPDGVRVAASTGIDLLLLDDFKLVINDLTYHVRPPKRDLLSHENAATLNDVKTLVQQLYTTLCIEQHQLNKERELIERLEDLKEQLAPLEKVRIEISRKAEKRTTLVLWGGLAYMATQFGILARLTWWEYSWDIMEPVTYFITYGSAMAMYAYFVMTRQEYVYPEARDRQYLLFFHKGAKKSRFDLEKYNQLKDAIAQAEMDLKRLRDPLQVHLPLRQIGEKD
UniProt P10620, sequence (P10620 whole entry, looked up): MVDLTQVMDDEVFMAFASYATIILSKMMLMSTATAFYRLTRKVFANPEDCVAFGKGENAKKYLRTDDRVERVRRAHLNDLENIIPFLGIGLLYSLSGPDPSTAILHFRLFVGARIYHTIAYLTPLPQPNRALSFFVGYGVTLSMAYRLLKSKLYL
UniProt Q5T3J3, sequence (Q5T3J3 whole entry, looked up): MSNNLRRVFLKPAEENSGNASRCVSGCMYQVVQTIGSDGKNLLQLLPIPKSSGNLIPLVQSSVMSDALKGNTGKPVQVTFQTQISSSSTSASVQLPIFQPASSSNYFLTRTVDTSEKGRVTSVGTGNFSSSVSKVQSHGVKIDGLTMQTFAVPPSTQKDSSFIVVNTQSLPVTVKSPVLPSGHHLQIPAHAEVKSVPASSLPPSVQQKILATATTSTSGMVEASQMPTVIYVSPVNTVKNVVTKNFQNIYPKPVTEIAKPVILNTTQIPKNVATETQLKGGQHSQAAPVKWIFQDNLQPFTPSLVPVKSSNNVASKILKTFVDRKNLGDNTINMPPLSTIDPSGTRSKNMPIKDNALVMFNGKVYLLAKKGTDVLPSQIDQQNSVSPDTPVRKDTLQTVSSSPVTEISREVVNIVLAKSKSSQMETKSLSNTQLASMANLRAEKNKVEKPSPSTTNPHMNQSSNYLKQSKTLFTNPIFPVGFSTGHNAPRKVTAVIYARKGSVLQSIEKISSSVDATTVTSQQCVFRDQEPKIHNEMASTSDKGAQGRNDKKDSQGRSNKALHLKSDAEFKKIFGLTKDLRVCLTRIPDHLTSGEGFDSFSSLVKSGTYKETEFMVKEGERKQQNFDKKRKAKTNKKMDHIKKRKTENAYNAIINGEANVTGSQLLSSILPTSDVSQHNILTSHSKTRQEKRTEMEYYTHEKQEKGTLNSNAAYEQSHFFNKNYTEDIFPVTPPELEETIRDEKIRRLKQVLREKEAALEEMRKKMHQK
UniProt Q9BW19, sequence (Q9BW19 whole entry, looked up): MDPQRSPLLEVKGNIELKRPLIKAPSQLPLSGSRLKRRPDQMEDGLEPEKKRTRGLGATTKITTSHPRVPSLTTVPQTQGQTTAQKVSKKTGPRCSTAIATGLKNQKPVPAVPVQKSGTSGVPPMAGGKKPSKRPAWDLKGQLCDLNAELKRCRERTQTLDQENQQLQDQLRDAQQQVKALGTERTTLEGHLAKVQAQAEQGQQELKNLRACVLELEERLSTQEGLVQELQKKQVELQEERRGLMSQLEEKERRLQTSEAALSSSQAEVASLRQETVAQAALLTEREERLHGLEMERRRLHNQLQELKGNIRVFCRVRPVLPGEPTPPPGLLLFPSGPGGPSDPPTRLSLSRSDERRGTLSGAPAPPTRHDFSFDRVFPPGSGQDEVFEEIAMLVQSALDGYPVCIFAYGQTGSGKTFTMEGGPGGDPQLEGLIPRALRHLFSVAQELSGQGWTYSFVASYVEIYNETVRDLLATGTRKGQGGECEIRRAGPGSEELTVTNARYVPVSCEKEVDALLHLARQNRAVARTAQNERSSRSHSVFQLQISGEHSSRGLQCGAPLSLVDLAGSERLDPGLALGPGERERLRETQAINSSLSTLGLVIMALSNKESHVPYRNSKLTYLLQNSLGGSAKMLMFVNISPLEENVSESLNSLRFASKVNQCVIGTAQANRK
UniProt O95297, sequence (O95297 whole entry, looked up): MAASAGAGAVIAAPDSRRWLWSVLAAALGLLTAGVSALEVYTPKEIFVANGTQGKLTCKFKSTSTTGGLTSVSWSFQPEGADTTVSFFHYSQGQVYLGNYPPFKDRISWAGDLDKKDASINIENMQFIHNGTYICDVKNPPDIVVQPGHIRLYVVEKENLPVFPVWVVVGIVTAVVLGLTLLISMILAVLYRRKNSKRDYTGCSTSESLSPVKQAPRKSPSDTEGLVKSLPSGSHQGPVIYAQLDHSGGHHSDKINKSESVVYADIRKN
UniProt P11279, sequence (P11279 whole entry, looked up): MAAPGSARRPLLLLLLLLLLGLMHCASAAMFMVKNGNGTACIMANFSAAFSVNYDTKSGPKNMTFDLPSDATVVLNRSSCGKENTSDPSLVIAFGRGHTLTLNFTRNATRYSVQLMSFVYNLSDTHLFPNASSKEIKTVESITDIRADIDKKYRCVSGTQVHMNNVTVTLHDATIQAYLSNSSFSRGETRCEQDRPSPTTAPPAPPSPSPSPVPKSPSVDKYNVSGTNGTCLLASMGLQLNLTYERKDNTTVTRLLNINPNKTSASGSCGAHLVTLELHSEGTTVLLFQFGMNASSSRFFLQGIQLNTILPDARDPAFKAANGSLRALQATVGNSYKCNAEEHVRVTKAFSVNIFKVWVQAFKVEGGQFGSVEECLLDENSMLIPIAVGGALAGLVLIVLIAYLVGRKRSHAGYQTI
UniProt Q9UI95, sequence (Q9UI95 whole entry, looked up): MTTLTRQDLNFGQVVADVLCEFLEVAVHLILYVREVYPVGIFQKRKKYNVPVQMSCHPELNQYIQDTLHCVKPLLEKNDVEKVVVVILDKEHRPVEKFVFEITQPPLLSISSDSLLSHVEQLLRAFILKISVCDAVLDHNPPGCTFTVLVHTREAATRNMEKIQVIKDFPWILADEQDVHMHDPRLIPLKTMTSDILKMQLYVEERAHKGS
UniProt Q9UFC0, sequence (Q9UFC0 whole entry, looked up): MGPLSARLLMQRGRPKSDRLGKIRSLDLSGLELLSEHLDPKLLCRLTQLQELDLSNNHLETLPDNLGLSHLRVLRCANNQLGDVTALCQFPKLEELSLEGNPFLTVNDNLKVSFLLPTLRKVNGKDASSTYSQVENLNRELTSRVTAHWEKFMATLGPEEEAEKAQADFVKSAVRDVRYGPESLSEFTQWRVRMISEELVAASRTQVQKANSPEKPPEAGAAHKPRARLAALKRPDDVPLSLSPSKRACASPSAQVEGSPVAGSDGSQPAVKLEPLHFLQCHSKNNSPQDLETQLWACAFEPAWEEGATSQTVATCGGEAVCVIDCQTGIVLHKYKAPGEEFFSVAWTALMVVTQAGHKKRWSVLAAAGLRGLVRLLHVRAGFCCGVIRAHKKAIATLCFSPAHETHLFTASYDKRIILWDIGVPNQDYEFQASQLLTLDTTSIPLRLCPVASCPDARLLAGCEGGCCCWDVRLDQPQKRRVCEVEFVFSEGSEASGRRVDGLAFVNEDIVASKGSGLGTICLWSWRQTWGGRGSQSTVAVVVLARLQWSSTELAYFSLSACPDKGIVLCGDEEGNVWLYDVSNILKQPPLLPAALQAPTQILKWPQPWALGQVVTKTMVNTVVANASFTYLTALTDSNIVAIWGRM
UniProt Q96IZ6, sequence (Q96IZ6 whole entry, looked up): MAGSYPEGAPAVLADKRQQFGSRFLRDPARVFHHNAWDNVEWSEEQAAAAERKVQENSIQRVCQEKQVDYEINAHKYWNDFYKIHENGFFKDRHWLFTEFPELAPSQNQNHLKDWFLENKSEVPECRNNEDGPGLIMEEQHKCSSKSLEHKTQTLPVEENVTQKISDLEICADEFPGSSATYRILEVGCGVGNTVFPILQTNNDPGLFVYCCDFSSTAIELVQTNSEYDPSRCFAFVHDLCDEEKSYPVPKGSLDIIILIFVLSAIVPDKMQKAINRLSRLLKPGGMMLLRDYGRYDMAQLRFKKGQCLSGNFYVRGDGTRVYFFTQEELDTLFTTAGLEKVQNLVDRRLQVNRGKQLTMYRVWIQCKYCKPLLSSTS

Target	log2 fold change (alvocidib)	log2 fold change (Tubastatin A)	log2 fold change [1]	log2 fold change (defactinib)	log2 fold change [2]	log2 fold change (encorafenib)	log2 fold change [3]	log2 fold change (alisertib)	log2 fold change [4]	log2 fold change (gefitinib)	log2 fold change (lapatinib)	log2 fold change (pictilisib)	log2 fold change (crizotinib)	log2 fold change [5]	log2 fold change (duvelisib)	log2 fold change (gandotinib)	log2 fold change (tozasertib)	log2 fold change (doramapimod)	log2 fold change (bafetinib)	log2 fold change [6]
KPNA4 (UniProt O00629)	-0.098	0.007	0.014	-0.002	0.008	0.02	-0.059	-0.007	0.002	0.013	0.03	0.011	-0.044	-0.217 (active)	0.012	0.089	-0.018	0.02	0.049	0.155
MED13L (UniProt Q71F56)	0.042	-0.069	0.016	-0.011	-0.004	0.02	0.021	-0.084	-0.005	0.01	0.034	-0.072	-0.039	-0.047	-0.083	-0.005	-0.019	0.026	-0.061	0.035
MGST1 (UniProt P10620)	0.033	-0.011	0.07	0.02	0.038	0.007	0.001	0.009	0.023	-0.066	-0.047	0.018	0.003	0.22 (active)	0.013	-0.025	-0.011	-0.041	-0.032	-0.016
LSS (UniProt P48449)	-0.011	0.021	-0.03	-0.026	0.021	0.031	0.02	0.011	0.032	0.055	0	0.11	0.252 (active)	0.01	0.008	0.028	0.02	0.031	0.13	-0.013
LAMP1 (UniProt P11279)	-0.242	0.051	-0.013	-0.03	0.059	0.015	-0.047	0.017	0.028	0.053	-0.033	-0.014	-0.014	-0.496 (active)	0.005	0.241 (active)	-0.05	-0.044	-0.065	0.172
MAPK6 (UniProt Q16659)	0.133	-0.086	0.115	0.049	-0.023	-0.037	-0.092	-0.001	0.072	0.113	-0.038	-0.021	0.025	0.075	-0.008	-0.042	-0.024	-0.006	-0.028	-0.045
METTL2A (UniProt Q96IZ6)	0.023	-0.079	0.058	0.019	-0.028	-0.007	0.055	-0.057	0.029	0.04	-0.001	-0.049	-0.026	0.056	0.052	-0.065	0.029	0.035	-0.017	-0.065
LZTR1 (UniProt Q8N653)	0.178	-0.168	-0.001	-0.036	-0.012	-0.039	0.174	-0.047	0.137	0.091	0.177	-0.031	-0.092	0.135	-0.033	-0.121	-0.023	0.083	0.005	0.026
MPZL1 (UniProt O95297)	-0.01	0.048	-0.014	0.01	0.028	0.045	-0.082	0.007	0.012	0.016	-0.006	-0.026	0.074	0.132	0.001	-0.009	-0.029	-0.087	-0.027	-0.107
MARK2 (UniProt E9PC69)	-0.032	-0.049	-0.187	-0.087	0.056	0.181	0.211	0.021	0.01	-0.03	0.003	0.052	-0.14	0.131	-0.068	-0.166	-0.233	0.075	-0.071	0.025
LARS2 (UniProt Q15031)	0.021	-0.06	-0.047	0.013	-0.088	0.038	-0.115	0.051	0.007	0.012	-0.012	-0.073	-0.047	0.014	-0.039	-0.2	0.054	0.012	-0.067	0.044
LAGE3 (UniProt Q14657)	-0.013	0.004	-0.001	-0.194	-0.035	0.047	-0.076	0.224	-0.042	0.107	0.002	-0.032	-0.014	0.04	-0.12	-0.013	0.043	0.009	0.084	0.013
MCU (UniProt Q8NE86)	0.011	0.045	0.026	0.037	-0.067	0.016	-0.035	0.01	-0.063	-0.091	-0.145	-0.041	-0.125	-0.03	0.037	-0.311 (active)	-0.02	0.085	-0.108	0.032
MRPL28 (UniProt Q13084)	0.261	-0.074	-0.11	0.039	0.001	0.026	-0.026	0.045	-0.02	0.072	-0.046	0.03	-0.08	0.482 (active)	0.043	-0.246	0.059	-0.012	-0.04	-0.228
MAP1S (UniProt Q66K74)	0.027	-0.072	-0.01	0.018	-0.015	0.008	0.06	0.006	-0.008	-0.021	0.009	-0.06	-0.016	-0.021	0.004	-0.065	0.035	0.003	-0.03	0.049
MAD2L2 (UniProt Q9UI95)	-0.026	0.051	0.033	0.06	0.064	-0.069	0.022	0.04	0.135	-0.006	-0.003	0.058	-0.142	-0.008	-0.001	-0.127	0.042	0.022	-0.11	0.073
MRPL12 (UniProt P52815)	0.066	0.117	0.06	0.096	0.037	0.003	-0.079	0.115	-0.01	-0.153	0.094	-0.019	0.086	-0.1	0.011	0	0.077	-0.031	-0.073	0.035
LRWD1 (UniProt Q9UFC0)	0.027	-0.2	-0.049	0.059	-0.051	0.01	0.11	-0.001	0.017	-0.024	-0.026	-0.049	-0.199	-0.011	0	-0.102	-0.007	0.029	-0.082	0.019
MLST8 (UniProt Q9BVC4)	0.009	-0.072	-0.059	-0.023	-0.059	-0.012	0.038	-0.016	-0.01	-0.004	-0.028	-0.073	0.004	-0.034	-0.028	-0.055	0.078	0.08	-0.026	0.032
L3HYPDH (UniProt Q96EM0)	0.023	-0.052	0.005	-0.012	0.022	-0.017	0.039	-0.019	-0.005	-0.013	-0.019	-0.032	-0.028	-0.045	-0.014	0.018	-0.002	0.036	-0.018	-0.048
KIFC1 (UniProt Q9BW19)	-0.022	-0.15	-0.013	-0.003	0.024	-0.03	0.14	0.011	0.008	-0.01	-0.021	-0.013	-0.019	-0.016	-0.003	-0.05	0.047	0.021	-0.027	0.031
MICU1 isoform 3 (UniProt Q9BPX6)	0.092	-0.065	0	0.026	-0.061	-0.037	-0.05	-0.025	-0.063	0.023	-0.052	-0.053	-0.107	0.253 (active)	-0.007	-0.408 (active)	0.049	-0.008	-0.077	-0.209
MAPK14 (UniProt Q16539)	0.007	-0.203	0.38	-0.053	-0.043	0.488	0.314	-0.144	0.011	0.295	-0.047	-0.004	-0.094	-0.034	-0.026	-0.037	0.009		1.03 (active)	0.015
LRIF1 (UniProt Q5T3J3)	-0.018	0.075	-0.035	0.002	0.126	0.049	0.052	-0.03	0.234	-0.039	-0.094		0.019	-0.008	-0.133	0.006	0.039	0.026		-0.038
